Assay results as given in PubChem BioAssay AID1851 (National Center for Advancing Translational Sciences (NCATS), 2009).
In all, about 16,000 compounds went through this assay and about 5,100 (32%) were called active. Roughly 25% stayed inconclusive and do not appear here. This is one part of the list. Unmarked numbers belong to inactive results. Calls come from the whole dose curve; as a rule, active = well fitted curve in the direction sought with a large enough effect; inconclusive = small, poorly fitted or top-dose-only effect, or effect the other way; inactive = no such curve, though single readings can be large or run the other way.

Biological target: Cytochrome P450 3A4 (Homo sapiens) (UniProt P08684)
Sequence (P08684 whole entry, looked up): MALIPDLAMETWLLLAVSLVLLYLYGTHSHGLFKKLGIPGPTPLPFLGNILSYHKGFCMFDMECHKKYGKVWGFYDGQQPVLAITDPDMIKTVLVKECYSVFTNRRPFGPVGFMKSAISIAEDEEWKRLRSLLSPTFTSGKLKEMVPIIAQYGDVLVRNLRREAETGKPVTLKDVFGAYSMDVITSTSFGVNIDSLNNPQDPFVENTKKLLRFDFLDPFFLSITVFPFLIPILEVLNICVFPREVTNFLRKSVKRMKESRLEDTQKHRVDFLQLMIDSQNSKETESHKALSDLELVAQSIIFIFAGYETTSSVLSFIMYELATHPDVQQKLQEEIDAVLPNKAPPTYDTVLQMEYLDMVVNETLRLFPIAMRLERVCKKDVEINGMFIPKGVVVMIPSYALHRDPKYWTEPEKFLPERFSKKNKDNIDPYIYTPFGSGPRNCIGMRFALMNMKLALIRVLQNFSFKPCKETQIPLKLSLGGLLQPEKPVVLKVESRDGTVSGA
Experiment: Cytochrome panel assay with activity outcomes
Settings: recombinant CYP, pro-luciferin dealkylation, luminescence, p450-cyp3a4; series mostly up to 57.1 µM; activity, negative = inhibition: at the top concentration
% is set by controls: 0 for no effect and ±100 for the full control effect.

| Compound | AC50 | activity, negative = inhibition |
| --- | --- | --- |
| OCCNc1ncnc2c1ncn2[C@@H]1O[C@@H](CO)[C@H](O)[C@@H]1O |  | -9.88% [at 11.4 µM] |
| Cn1c(OCc2ccc3c(c2)OCO3)nc2c1c(=O)n(Cc1ccc(Cl)c(Cl)c1)c(=O)n2C | 3.55 µM (active) |  |
| Cc1ccc(C(=O)NC(=S)NCC2CCCO2)cc1 (stereo not drawn) |  | -7.78% [at 2.29 µM] |
| Cc1ccccc1NS(=O)(=O)c1cc(C(=O)Nc2cccc(N(C)S(C)(=O)=O)c2)ccc1C | 1 µM (active) |  |
| CCOC(=O)N1CCN(C(=O)CCn2nc(-c3ccccc3)ccc2=O)CC1 |  | 11.8% |
| CC(C)Oc1ccc2ccccc2c1C=O |  | 6.45% [at 2.29 µM] |
| COCC(=O)Oc1c(S(=O)(=O)c2ccc(C)cc2)c(C)nn1-c1ccccc1 |  | -24.1% |
| O=C(c1cc(C(F)(F)F)cc(C(F)(F)F)c1)N1CCC2(CC1)CN(c1ccncc1)C2 |  | -5.48% |
| CCOc1ccc(/C=C/C2=Cc3c(sc(NC(=O)CSc4n[nH]c(N)n4)c3C#N)C(C)(C)C2)cc1 | 15.8 µM (active) |  |
| O=C(O)c1ccccc1NCn1c(=S)sc2ccccc21 |  | -19.2% [at 11.4 µM] |
| O=C(NCCCN1CCCCCC1)C1CC(=O)N(CCc2ccccc2)C1 (stereo not drawn) |  | -20.8% |
| CC[C@H](CO)NCCN[C@@H](CC)CO |  | 4.95% [at 25.6 µM] |
| COc1ccccc1-c1c(C)oc2c(CN3CCN(CCO)CC3)c(O)ccc2c1=O |  | 3.63% |
| CC(C)(CO)[C@H](O)C(=O)NCCCO |  | -2.39% [at 25.6 µM] |
| COc1ccc(S(=O)(=O)N2CC3CCCN3c3ccc(C(F)(F)F)cc32)cc1 (stereo not drawn) | 1 µM (active) |  |
| COc1ccc(NC(=O)c2ccc(COc3ccccc3)o2)cc1 | 22.4 µM (active) |  |
| O=C(O)c1nnsc1COCc1ccccc1 |  | -0.287% [at 11.4 µM] |
| COc1cccc(C2NC(c3cccc(OC)c3O)C(C)C(=O)C2C)c1O (stereo not drawn) | 12.6 µM (active) |  |
| COc1ccc(/C=C(\C#N)C(N)=O)c(OC)c1 | 2.51 µM (active) |  |
| CCCN(C(=O)Cc1nc(N)n[nH]1)C1(C(=O)Nc2ccccc2C)CCCCC1 | 1.12 µM (active) |  |
| C=C(NC(=O)C(=C)NC(=O)c1csc(C2=N[C@@H]3c4csc(n4)[C@@H]4NC(=O)c5csc(n5)[C@@H]([C@](C)(O)[C@H](C)O)NC(=O)[C@@H]5CSC(=N5)/C(=C/C)NC(=O)[C@@H]([C@H](C)O)NC(=O)c5csc(n5)[C@]3(CC2)NC(=O)[C@@H](C)NC(=O)C(=C)NC(=O)[C@@H](C)NC(=O)[C@@H]([C@@H](C)CC)N[C@H]2C=Cc3c([C@H](C)O)cc(nc3[C@@H]2O)C(=O)O[C@H]4C)n1)C(N)=O |  | -0.0029% [at 25.6 µM] |
| CCS(=O)(=O)Nc1ccc(C2=NN(C(=O)c3ccco3)C(c3ccc(C)cc3)C2)cc1 (stereo not drawn) | 3.98 µM (active) |  |
| O=C(CN1C(=O)c2ccccc2S1(=O)=O)Nc1ccccc1 | inactive |  |
| OC(CCCN1CCCCC1)(c1ccccc1)c1ccccc1 |  | -25.9% [at 25.6 µM] |
| O=[N+]([O-])c1ccc(N2CCCC2)cc1NCc1ccccc1 | 15.8 µM (active) |  |

| Compound | AC50 | activity, negative = inhibition |
| --- | --- | --- |
| C/C(CCC(=O)OC[C@@H]1O[C@H](C#Cc2ccccc2)C=C[C@@H]1Oc1ccc(C)cc1)=N/O[C@@H](C)CN1CCCc2nc(C)c(C)cc21 | 3.98 µM (active) |  |
| Nc1cc2c(nc3c4ccccc4c(N)cc3[n+]2-c2cccc3ccccc23)c2ccccc12 (tested in a mixture with another compound) |  | -29.5% [at 11.4 µM] |
| CCOc1ccc(NC(=S)N(Cc2ccc(N(C)C)cc2)Cc2ccco2)cc1 | 7.08 µM (active) |  |
| CC1CCN(CC(=O)N2c3ccccc3Sc3cc4ccccc4cc32)CC1 | 3.98 µM (active) |  |
| COc1ccc2[nH]cc(CCNc3ncncc3-c3ccccc3CN(C)C)c2c1 | 0.631 µM (active) |  |
| O=C(c1cn(-c2ccccc2)nc1-c1cccs1)N1CCOCC1 | 15.8 µM (active) |  |
| Fc1cccc(F)c1C(Nc1nncs1)Nc1nncs1 |  | -16.1% [at 11.4 µM] |
| CCN(CC)S(=O)(=O)c1cc(C(=O)OC)ccc1Cl |  | 9.82% |
| COc1ccc(-n2cccc2C=O)cc1OC |  | -5.8% |
| COc1ccc(N2C(=O)CSC2c2cccc(F)c2)c(OC)c1 (stereo not drawn) | 12.6 µM (active) |  |
| Cc1ncc(CO)c(CO)c1O |  | -2.22% [at 25.6 µM] |
| c1ccc(SCCc2ccncc2)cc1 | 2.51 µM (active) |  |
| Cc1[nH]n2c(=O)c(C#N)c(-c3ccccc3)nc2c1-c1ccccc1 |  | -9.5% |
| Cc1cccc(CNc2cc(-c3c(C)noc3C)ncn2)c1 | 5.01 µM (active) |  |
| Cc1cccc2cc(=O)[nH]c(C)c12 |  | -18.7% |
| Nc1nc(=O)c2[nH]cnc2n1O |  | -2.96% [at 11.4 µM] |
| CCC1CCCCN1CCn1c(=S)[nH]c2cc(OC)c(OC)cc2c1=O (stereo not drawn) | 14.1 µM (active) |  |
| CCOc1ccc(C(F)(F)F)cc1NC(C)=O |  | -25.1% |
| O=C(O)CCC(=O)c1ccc(Cl)cc1 |  | 1.22% [at 11.4 µM] |
| CCCCN(CC)S(=O)(=O)c1ccc(C(=O)Nc2nnc(CSC)o2)cc1 |  | 2.56% [at 11.4 µM] |
| Cc1c(Cl)c(S(N)(=O)=O)cc2c1=NC=NS=2(=O)O |  | -13% [at 11.4 µM] |
| CC(OC(=O)Cn1c(C(F)(F)F)nc2ccccc21)C(N)=O (stereo not drawn) |  | -0.0989% |
| NC(=O)/C(=C\c1ccncc1)c1cccc2ccccc12 | 3.16 µM (active) |  |
| c1cn(-c2ccnc(-c3ccc4c(c3)OCO4)n2)cn1 | 0.631 µM (active) |  |
| CCCCSc1ccc2nc(-c3ccc(C#N)cc3)cn2c1 |  | 20.1% [at 2.29 µM] |

| Compound | AC50 | activity, negative = inhibition |
| --- | --- | --- |
| CC(=O)C1=NOC(CNC(=O)c2c(-c3ccccc3Cl)noc2C)C1 (stereo not drawn) | 15.8 µM (active) |  |
| Cc1ccc(S(=O)(=O)N(C)c2cc(S(=O)(=O)N3CCC(C)CC3)c(C)cc2C)cc1 | 2.51 µM (active) |  |
| Cn1c(=O)c2[nH]c(CSCc3ccccc3)nc2n(C)c1=O |  | -25% [at 11.4 µM] |
| CC(CCc1ccccc1)NC(=O)C(=O)NCCO (stereo not drawn) |  | -10.8% |
| Cc1ccccc1-c1nc(N2CCNCC2)c2ccccc2n1 | 25.1 µM (active) |  |
| CCN1C(=O)/C(=C/C=C2/SCCN2C)SC1=S |  | 0.316% [at 2.29 µM] |
| CC(=O)NCCNc1cc(-c2ccccc2CN(C)C)ncn1 |  | -7.94% |
| O=C(Nc1nnc(C2CC2)s1)c1ccc(S(=O)(=O)c2ccccc2)cc1 |  | 25.6% |
| O=C(Nc1cccc2cccnc12)[C@@H]1[C@@H](C(=O)O)[C@H]2CC[C@@H]1O2 |  | -18.7% [at 11.4 µM] |
| Cc1nn(CCc2n[nH]c(=S)n2-c2ccc(F)c(Cl)c2)c(C)c1[N+](=O)[O-] | 3.16 µM (active) |  |
| CC(C)CCNC(=O)C12CN(Cc3ccccc3)CC1C(c1cccc([N+](=O)[O-])c1)=NO2 (stereo not drawn) | 12.6 µM (active) |  |
| Cn1c(CCC(=O)Nc2ccc(N3CCOCC3)cc2)nc(=O)c2ccccc21 |  | -13.8% [at 11.4 µM] |
| COC(=O)c1sccc1NC(=O)c1cc(-c2cc(C)ccc2C)nc2ccccc12 | 4.47 µM (active) |  |
| C/C(C[n+]1ccccc1)=N\N=C(N)N |  | 2.37% [at 11.4 µM] |
| COC(=O)[C@@]1(Cc2ccc(F)cc2)[C@H]2c3cc(C(=O)N4CCCC4)n(CCN4CNCC4=O)c3C[C@H]2CN1C(=O)c1ccccc1 | 2 µM (active) |  |
| COc1cccc(-c2nc(NCCNC(C)=O)c3ccccc3n2)c1 | 12.6 µM (active) |  |
| Cc1cccc(CNc2ncncc2-c2ccc(C(=O)N(C)C)cc2)c1 | 0.631 µM (active) |  |
| CC(=O)N=c1sc(S(N)(=O)=O)nn1C |  | -10.1% [at 25.6 µM] |
| CC(C)CCNC1=NCCCCC1 |  | -3.64% |
| CC(=O)N1CCC[C@@]2(CCN(c3ncccn3)C2)C1 |  | -5.73% |
| CCCCc1c(O)nc(SCCN(C)C)n(-c2ccccc2)c1=O |  | -3.84% |
| CCNc1ncc2ncc(=O)n(C3CC3)c2n1 |  | -18.8% |
| Cc1ccc(N(C(C)C(=O)Nc2cc(Cl)ccc2Oc2ccccc2)S(C)(=O)=O)cc1 (stereo not drawn) | 4.47 µM (active) |  |
| CCCCCCCCCCCCCCC/C=C\[C@H](O)[C@@H](NC(=O)CCCCCCCCCCCCC)OC (tested in a mixture with another compound) |  | 15.6% |
| CC(C)CN1CCC2(CC1)CCN(S(=O)(=O)c1ccccc1)CC2 |  | -5.33% |

| Compound | AC50 | activity, negative = inhibition |
| --- | --- | --- |
| COc1ccc(NC(=O)N2CCCC3(CCN(C(=O)c4csnn4)CC3)C2)cc1 | 15.8 µM (active) |  |
| CN(C)C(=O)c1ccc(-n2nc(C(F)(F)F)c3c2CCCC3)cc1 |  | 5.72% [at 2.29 µM] |
| CC(C)(C)NC(=O)CSC(=Nc1ccc(F)cc1)NC#N |  | -11.3% [at 2.29 µM] |
| COc1cccc(Nc2ncc3nc(-c4ccccc4)c(=O)n(C)c3n2)c1 |  | -0.713% |
| COc1cc(/C=N\Nc2nc3ccccc3[nH]2)cc(OC)c1OC |  | -13.5% [at 2.29 µM] |
| NC(N)=NC(N)=Nc1ccc(S(=O)(=O)O)cc1 |  | -0.586% [at 11.4 µM] |
| O=C(CNC(=O)c1ccc([N+](=O)[O-])cc1)c1ccccc1 |  | 0.889% |
| COc1ccc2c(CC(=O)NCC3CCC(C(=O)O)CC3)cc(=O)oc2c1 (stereo not drawn) |  | -1.71% |
| COc1ccccc1CNc1ccnc(-c2ccc(C(=O)N(C)C)cc2)n1 | 25.1 µM (active) |  |
| COC(=O)N1CC(=O)N(OC)C1c1ccc(Cl)cc1Cl (stereo not drawn) |  | 0.907% |
| COc1ccc(NC(=O)N2CCCC3(CCN(C(=O)c4ccco4)CC3)C2)cc1 | 15.8 µM (active) |  |
| CC(=O)Nc1ccc(C#Cc2ccc(NC(C)=O)cc2)cc1 |  | -11.2% |
| CCNC(=O)C1CC(=O)OC12CCCCC2 (stereo not drawn) |  | -5.12% |
| C/C(=N\N=C(c1ccccc1)c1ccccc1)c1cccs1 | 14.1 µM (active) |  |
| COc1ccccc1-c1cc(N(C)Cc2ccco2)ncn1 |  | -15.2% |
| CC(=O)OC[C@@H]1O[C@@H](O/N=C2/C[C@@H](O)[C@@H](O)[C@@H]3[C@@H]4C(=O)N(c5cccc(Oc6ccccc6)c5)C(=O)[C@H]4CC[C@@H]23)[C@H](OC(C)=O)[C@H](OC(C)=O)[C@@H]1OC(C)=O |  | -35.5% [at 11.4 µM] |
| Cc1c(C)c(C)c(CC2(C)CSC2)c(CC2(C)CSC2)c1C |  | -14.4% [at 11.4 µM] |
| CN(C)c1nc(C#N)nc(N2CCOCC2)n1 |  | 2.43% |
| O=C(O)[C@@H]1[C@H](C(=O)O)[C@H]2C(=O)C=C[C@H]1N2Cc1ccccc1 |  | -7.47% [at 11.4 µM] |
| O=C(O)c1cc(C(=O)O)nc(C(=O)O)c1 |  | -8.29% [at 11.4 µM] |
| C[C@@H](CC(=O)O)[C@@H](N)C(=O)O |  | -18.5% |
| COc1ccc(CNc2ncnc3ccc(-c4c(C)noc4C)cc23)c(OC)c1 | 3.16 µM (active) |  |
| CC(C)(C)NC(=O)CN(Cc1cccs1)C(=O)CCC(=O)Nc1nccs1 | 4.47 µM (active) |  |
